# This excerpt belongs to a sample that is enriched for hits.
# GIRK2 activator: activators of NPY4-receptor-primed GIRK2 channels, summary, cell-based, HEK293, thallium flux; activation (% efficacy), % for hits at 37.5 µM; 34,000 tested, under 10 active; HEK293 GIRK2/NPY4 cells, thallium flux fluorescence; G protein-activated inward rectifier potassium channel 2 (Homo sapiens), P48051;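 active = primary screen hit, no activity in plain HEK293 cells, and in GIRK2-only cells above 5% efficacy rising with concentration; inactive = the rest, including fluorescent compounds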;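 note: efficacy is normalized control-subtracted fluorescence 15 s after thallium addition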
# Target sequence (P48051 whole entry, looked up): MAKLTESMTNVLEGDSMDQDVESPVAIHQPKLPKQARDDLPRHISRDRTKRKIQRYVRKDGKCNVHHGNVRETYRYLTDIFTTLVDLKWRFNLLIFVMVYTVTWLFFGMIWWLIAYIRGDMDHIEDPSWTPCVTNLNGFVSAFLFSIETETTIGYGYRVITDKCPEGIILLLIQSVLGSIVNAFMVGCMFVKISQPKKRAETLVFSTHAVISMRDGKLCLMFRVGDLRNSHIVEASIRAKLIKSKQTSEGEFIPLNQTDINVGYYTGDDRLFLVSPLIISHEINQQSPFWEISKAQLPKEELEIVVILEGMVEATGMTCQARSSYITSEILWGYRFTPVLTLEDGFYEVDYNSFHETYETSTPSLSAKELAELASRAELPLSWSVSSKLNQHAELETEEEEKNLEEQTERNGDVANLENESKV
# GluA2 TARP mod: modulators of GluA2-stargazin AMPA receptor complexes, primary screen, cell-based, membrane potential dye; Voltage-dependent calcium channel gamma-2 subunit (Mus musculus) + Glutamate receptor 2 …; HEK293 GluA2+stargazin, membrane potential dye (FDSS), glutamate EC50; hits were called plate by plate, in both directions; calls only at 30 µM; 40,000 compounds, 3.5% hits; AID 1259245, 2017;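 active = any of four per-well response measures lying three or more SD from its plate-wide compound average, in either direction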
# Calls only; i = inactive; nt = no result shown; + = active, no number; ! = not confirmed by another sample.
SMILES,GIRK2 activator,GluA2 TARP mod
O=C(NCCS(=O)(=O)N1CCN(c2ncccn2)CC1)Nc1ccccc1,i,i
COc1cc(C(=O)NCC2CCN(C(=O)c3cccn(C)c3=O)CC2)cc(OC)c1OC,i,i
CCOc1ccc(-c2ccc(=O)n(CCNS(=O)(=O)c3cc(C)ccc3OC)n2)cc1,nt,i
Cc1cccc(NC(=O)c2ccc(=O)n(Cc3ccc(Cl)cc3)c2)n1,i,i
O=C(NC1CCCC(O)C1)c1ccc(F)cc1F (stereo not given),i,i
Cc1cccc(NC(=O)CC2SC(=O)N(CC(=O)c3ccccc3)C2=O)c1 (stereo not given),i,+!
O=C(NCCc1ccccc1)N1CCC(c2nnc(C3CC3)o2)CC1,nt,i
CCOC(=O)c1ccccc1NC(=O)CN1CCC(c2nnc(-c3ccco3)o2)CC1,i,+
CC1(C)CC(=O)C2=C(C1)NC1=C(C(=O)c3ccccc31)C2c1ccc(C(F)(F)F)cc1 (stereo not given),nt,+
COc1ccc(-c2cc(CC(=O)N3CCc4ccccc4C3)no2)cc1OC,i,i
COC(=O)c1cccc(NC(=O)c2nnn(-c3ccccc3F)c2C)c1,i,+
O=C(Nc1cccc(-c2cnc3n2CCC3)c1)c1cc2ccccc2oc1=O,i,+
O=C(c1ccccc1Oc1ccccc1)N1CCC(c2cccs2)CC1,i,i
Cc1noc(C2CN(C(=O)c3cc4ccccc4[nH]3)C2)n1,i,i
CN(C)CCNC(=O)C(=O)Nc1ccc([N+](=O)[O-])cc1,nt,i
Cc1nn(-c2ccc(F)cc2)c2ncc(C(=O)NCCCn3ccnc3)c(Cl)c12,nt,+
Cc1ccc(S(=O)(=O)NCC(O)c2ccc(C(F)(F)F)cc2)s1 (stereo not given),i,i
CCCc1c(C(=O)NCCO)nnn1-c1ccc(C)cc1,i,i
Cc1cc(C)c2c(n1)sc1c(=O)n(CC(=O)Nc3ccc(Cl)cc3)cnc12,i,i
COc1cccc2cc(C(=O)N(CCc3cccs3)Cc3cccnc3)oc12,i,nt
CCCn1c(=O)c2c(nc3n2CC(C)CN3c2ccccc2OC)n(C)c1=O (stereo not given),nt,+
O=C(c1ccc([N+](=O)[O-])cc1)N(Cc1ccncc1)c1nc2ccc(F)cc2s1,i,+
O=C(c1ccc(S(=O)(=O)N2CCc3ccccc3C2)cc1)N(Cc1ccccc1)Cc1ccccc1,nt,i
CC(C)(C)NC(=O)NCC(c1cccs1)N1CCc2ccccc2C1 (stereo not given),i,i
CCOC(=O)c1scc(-c2ccc(C)cc2)c1S(=O)(=O)Nc1ccc2c(c1)OCCO2,i,+
SMILES,GIRK2 activator,GluA2 TARP mod
COc1ccc(/C=C/c2nc3ccccc3s2)cc1S(=O)(=O)N1CCCCC1,nt,+
COc1cc(NC(=O)c2cc(-c3ccc4c(c3)OCO4)nc3ccccc23)c(OC)cc1Cl,nt,i
O=C(Nc1c2c(nn1-c1cccc(Cl)c1)CS(=O)C2)C1CCCCC1 (stereo not given),i,+
CCOc1ccc(S(=O)(=O)N2CCN(CCn3nc(C)cc3C)CC2)cc1,i,i
O=[N+]([O-])c1cccc(S(=O)(=O)NCC2COC3(CCCCC3)O2)c1 (stereo not given),i,+
Cc1ccc(Cc2cnc(NC(=O)C(C)C)s2)cc1Cl,i,i
CCc1c(C#N)c(SCC(=O)NCc2ccc3c(c2)OCO3)nc2c1C(=O)CC(C)(C)C2,i,+
COc1cccc(C(=O)Nc2nnc(-c3ccc(C)c(C)c3)o2)c1,i,i
COc1cccc(-c2cc3ccc(OC(C)=O)cc3oc2=O)c1,i,i
COc1cc(N2CCN(C(=O)c3cnccn3)CC2)nc(C)n1,i,i
COc1ccc(C)c2sc(N(CCN3CCOCC3)C(=O)c3ccccc3)nc12,nt,i
O=S(=O)(N1CCOCC1)n1c(Cc2ccccc2)nc2ccccc21,i,+
Cc1csc(C(=O)Nc2ccc(CC(=O)NCC(F)(F)F)cc2)c1,i,nt
COc1ccc2c(=O)c(Oc3ccc(C(=O)Nc4cccc(C(C)=O)c4)cc3)c(C)oc2c1,i,i
CCc1ccc(S(=O)(=O)NCC2CCN(C3CCCC3)CC2)s1,i,+
Cc1ccc(OCCCC(=O)Nc2nccs2)c(C)c1,i,i
CN(C)c1ccc(N2CCN(C(=O)COc3ncccn3)CC2)nn1,i,nt
COc1cc(C2NC(=O)NC(O)(C(F)(F)F)C2C(C)=O)ccc1OCc1ccc(Cl)cc1 (stereo not given),nt,i
COc1cccc(-c2cc(CC(=O)N3CCc4ccccc4C3)no2)c1,i,+
Cc1cn(C)nc1C(=O)Nc1nc2ccc(S(C)(=O)=O)cc2s1,i,+
COc1ccc(S(=O)(=O)N2CCN(c3ccc(-c4ccncc4)nn3)CC2)c(OC)c1,i,+
N=c1sc(/C=C2\C=Nc3ccccc32)c(O)n1-c1nccs1,nt,+
C=CCN1C(=O)SC(CC(=O)Nc2ccc([N+](=O)[O-])cc2)C1=O (stereo not given),i,+
CC(C)(C)c1ccc(S(=O)(=O)c2cc3cc(F)cc(F)c3oc2=O)cc1,nt,i
Cc1c(Cl)cccc1-n1nnc(C(=O)N(C)C2CCS(=O)(=O)C2)c1C (stereo not given),i,i
SMILES,GIRK2 activator,GluA2 TARP mod
Cc1cc(C)c(NS(=O)(=O)c2c(C)cc(C)cc2C)c(C)c1,nt,i
Cn1nc2c3c(cccc3c1=O)-c1ccccc1-2,nt,+
COc1ccc(Cl)cc1NC(=O)C(=O)NCC(c1cccc2ccccc12)N1CCOCC1 (stereo not given),nt,i
COc1ccc(OC)c(NC(=O)NCCNc2nc(C)cc(N3CCCCC3)n2)c1,i,i
CCOC(=O)c1ccc(Nc2cc(C)nc(-n3cc([N+](=O)[O-])cn3)n2)cc1,i,i
O=C(Nc1ccc(-n2cnnn2)cc1)c1csc(-c2cnccn2)n1,i,i
Nc1cccc(OCCO)c1,i,i
O=C(NCC(c1cccs1)N1CCOCC1)c1c(F)cccc1Cl (stereo not given),i,i
CN1C(=O)Cc2cc(NC(=O)c3ccno3)ccc21,i,+
Cc1cc(C)c(N2CCN(C(=O)c3cc4cc(Br)ccc4oc3=O)CC2)c(C)c1,i,+
CCN1CCc2c(sc(NC(=O)c3cc4ccccc4o3)c2-c2nc3ccccc3s2)C1,nt,i
COc1ccc(OC)c2sc(N(Cc3ccccc3)C(=O)c3ccn(C)n3)nc12,i,i
O=C(Nc1cccc(C(F)(F)F)c1)c1cc(-c2ccccc2)nc2ccccc12,nt,i
CCc1ccc(S(=O)(=O)NCCCn2nc(-c3ccccc3)ccc2=O)s1,i,i
O=C1CC(c2nc3ccccc3n2Cc2ccccc2)CN1Cc1ccccc1 (stereo not given),nt,+
Cc1ccc(C)c(OCC(=O)Nc2c(C)cccc2C(C)C)c1C,i,+
COC(=O)c1sccc1S(=O)(=O)N(CC(=O)Nc1ccccc1)c1ccccc1,i,i
COc1ccc(NS(=O)(=O)c2ccc3c(c2)CCCC3)cc1N1CCCCC1=O,i,i
Cc1nc(NCCNC(=O)Nc2ccc(Cl)c(C(F)(F)F)c2)cc(-n2cccn2)n1,i,+
COc1ccc(S(=O)(=O)Nc2ccc(CC(=O)NC3CC3)cc2)cc1F,i,i
CSc1nn(CC(=O)Nc2ccc(C)cc2C)c(N)c1-c1nc(-c2ccc3c(c2)OCO3)no1,nt,i
COc1cc(OC)cc(C(=O)Nc2ccc(N3CCCC3=O)cc2)c1,i,i
O=C(CCCc1ccccc1)NCC#CCN1CCc2ccccc2C1,i,+
